From PubChem BioAssay (NCI) come the findings set out here.

Compounds without any hit were thinned out: in the full panel of roughly 83,000, 20% have a hit.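 Note: values are percent growth. 100 is the growth of untreated cells, values between 100 and 0 indicate rising inhibition; between -100 and 0 indicates cell death.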 Unmarked numbers belong to inactive results. Active and inactive are the calls of the source.

This assay relates to CCRF-CEM leukemia. Put plainly: NCI-60 one-dose screen, 48 h (100 = growth as untreated, 0 = no growth, -100 = all killed). Conditions: 10 µM unless noted. As for the experimental part: Growth inhibition of the CCRF-CEM human tumor cell line is measured as a screen for anti-cancer activity. Cells are grown in 96 well plates and exposed to the test compound for 48 hours. Compounds are tested at a single concentration, which is 10^-5 M for most compounds. The reported endpoint is percent growth (GI% or GIPRCNT), where numbers from 0 - 100% represent growth inhibition, and numbers from -100% - 0 represent cell death. For example, a value of 40 represents 60% growth inhibition. A value of 0 means no net growth occurred over the course of the experiment. A value of -40 indicates 40% of cells at the beginning of the experiment died by the end of the experiment. A value of -100 means all cells are dead at the end of the experiment.
NCI-60 Human Tumor Cell Lines Screen was performed using the standard one-dose NCI protocol, which is described in more detail at https://dtp.cancer.gov/discovery_development/nci-60/default.htm.
Compounds with GIPRCNT values below 10 were considered active. Activity score was based on GIPRCNT using the following formula: […]
Score is 0 for GIPRCNT values of 100 or above, 50 for GIPRCNT values of 0, and 100 for GIPRCNT values of -100.
In the case of `C=CCn1c(SCC(=O)Nc2ccc(C(=O)/C=C/c3ccc(C)cc3)cc2)nnc1-c1c[nH]c2ccccc12`, the growth is 83.1%.
Then `Nc1nc(-c2cccc([N+](=O)[O-])c2)c(N=Nc2cccc([N+](=O)[O-])c2)s1`, with 95.2%.
For `O=C(CN1CCN(c2cc(=O)[nH]c3ccc(F)cc23)CC1)Nc1ccc(Cl)cc1`, the growth was 98.2%.
Next, `COc1ccc(/C=N/NC(=O)c2cn(C3CC3)c3c(OC)c(N4CC5CCCNC5C4)c(F)cc3c2=O)cc1` (stereo not given): 63.6%; `CC1=N[C@@H]2CN(C(=O)OC(C)(C)C)C[C@@H]2n2c1cc1ccccc1c2=O`: 105%; `CCCSc1nc(Nc2ccc(/C(C)=N\NC(N)=S)cc2)c(C#N)c(-c2ccccc2)n1`: 69.3%.
With `Cc1cccc2c3c(sc12)C(c1ccc(F)cc1)C(C#N)=C(/N=C/c1ccc(Cl)cc1)O3` (stereo not given), the growth was 13.5%.
`NC(N)=Nc1ccc(Oc2cccc(Nc3ccc(Br)c(C(F)(F)F)c3)c2)cc1`: the growth is 3.83% (active).
On to `Cc1ccc(N2C(=O)/C(=C/C=C/c3ccco3)SC2=S)cc1`, for which the growth was 61.2%.
Then `COc1cc(-c2nc(-c3ccccc3)[nH]c2-c2ccnc(NCCCNS(=O)(=O)c3cccc(F)c3)n2)ccc1Cl`, with 24.6%; and `CN(C)C(=O)c1cc(-c2ccc3ncnc(NCc4ccccc4)c3c2)cnc1N`, with 88%.
With `O=C1[C@H]2Cc3c([nH]c4ccccc34)[C@@H](c3ccc(Br)cc3)N2C(=O)CN1C1CCN(CC2CCCCC2)CC1`, the growth is -27.9% (active).
Then `CCCCCc1ccc(S(=O)(=O)Nc2cccc(-c3csc(NC(=O)CCCCCN4CCN(C)CC4)n3)c2)cc1`, with 5.75% (active).
Then `CCO/C=N/C1=C(C#N)C(c2ccc(Cl)cc2)c2sc3c(CC)cccc3c2O1` (stereo not given), with 16.1%; and `O=C(O)c1ccc(-n2cc(CNc3cccc(Cl)c3)c(-c3ccc(F)cc3)n2)cc1`, with 94%.
Consider `O=C(CNc1nc(-c2cccc([N+](=O)[O-])c2)cs1)Nc1cccc(Cl)c1`, for which the growth is 103%.
Turning to `COc1ccc(/C=C/C(=O)c2cc(S(N)(=O)=O)c(OC)cc2OC)cc1`, the growth was 55.7%.
As to `CCCCCc1ccc(S(=O)(=O)Nc2cccc(-c3csc(NC(=O)CCCCCN4CCN(CCO)CC4)n3)c2)cc1`, the growth is 46.7%.
Take `Cc1ccc(-n2c(/C=C3\C(=O)Nc4ccccc43)ccc2CO)cc1`: the growth is 54.9%.
Then `Clc1cccc(/C=N/Nc2nc(N/N=C/c3cccc(Cl)c3Cl)nc(N3CCCCC3)n2)c1Cl`, with 71.3%; and `O=c1[nH]c2ccccc2cc1CSc1ccccc1Nc1nccc(-c2ccc(Cl)cc2)n1`, with 101%; and `CNC(=O)c1c(NC(=O)c2cccc(C(F)(F)F)c2F)sc2c1CCC(=O)C2`, with 13.6%.
Then `CCCn1cnc2c(c1=N)C(c1ccc(Cl)cc1)c1sc3c(CC)cccc3c1O2` (stereo not given), with 0.961% (active); and `Cc1cccc(/C=C/C(=O)Nc2ncc(Cc3cccc(C)c3)s2)c1`, with 9.99% (active); and `COc1ccc(S(=O)(=O)NCCCNc2nccc(-c3[nH]c(-c4ccccc4)nc3-c3ccc(Cl)c(O)c3)n2)cc1`, with 40.3%.
Then `COc1cc(-c2nc(SC(C)C)n(C(C)C)c(=O)c2C#N)ccc1OCc1ccccc1`, with 33%.
Turning to `COc1cc(OC)c(S(N)(=O)=O)cc1C(=O)/C=C/c1ccc(Cl)cc1`, the growth was 1.6% (active).
In the case of `CC1(C)CC[C@]2(C(=O)O)CC[C@]3(C)C(=CC[C@@H]4[C@@]5(C)CC/C(=N\OCCC#N)C(C)(C)[C@@H]5CC[C@]43C)[C@@H]2C1`, the growth is 90.1%.
With `COc1ccc([C@H]2c3[nH]c4ccccc4c3C[C@H]3C(=O)N(C4CCN(Cc5c(Cl)cccc5Cl)CC4)CC(=O)N23)c(OC)c1`, the growth was 94.6%.
Turning to `COc1cccc(O)c1/C=C(/C)c1ccc2c(OC)cccc2[o+]1`, the growth was 106%.
Next, `CC(=O)N1C(=S)NC(=O)C1CC(C)C` (stereo not given): 103%; `Nc1nc(-c2cccc([N+](=O)[O-])c2)c(N=Nc2ccc(Br)cc2)s1`: 31.9%.
Turning to `O=C(CSc1nnc(-c2ccc3nc(-c4ccccc4)[nH]c3c2)o1)Nc1ccc(C(=O)/C=C/c2ccccc2)cc1`, the growth was 107%.
Next, `COc1ccc(Cn2cc3c(c2-c2cc(OC)c(OC)c(OC)c2)CCc2c(CN4CCCC4)noc2-3)cc1`: 16.3%; `C#CCn1cccc1CNc1ccc(OC)cc1`: -43.6% (active); `C#CCOc1ccc(/C=N\Nc2nc(-c3ccc(C)cc3)cs2)cc1OC`: 90.4%.
As to `CCOC(=O)C(=O)/C(=C\c1ccc(Cl)cc1)C(=O)N1C(=S)NC(=O)C1CC(C)C` (stereo not given), the growth was 91.2%.
Next, `COC(=O)C(Cc1ccccc1)Nc1nc(NC(Cc2ccccc2)C(=O)OC)nc(N2CCOCC2)n1` (stereo not given): 105%; `Cc1occc1-c1nc2s/c(=C/c3ccc(-c4cc(C(F)(F)F)ccc4Cl)o3)c(=O)n2n1`: 117%.
Take `COc1ccc(/C=N/NC2=NC3C(S2)N(C)C(=O)N3C)cc1` (stereo not given): the growth was 15.5%.
